BAZ2B block = BAZ2B (human) inhibition; AlphaScreen BAZ2B-H3K14Ac peptide displacement; Q9UIF8; hit rate 4.4% among 360,000; Potency, µM (series often up to 114 µM), for inactives: at the top dose activity change, negative = inhibition, most hits filed as inhibitors; AID 504333; also: % is scaled to controls: 0 for no effect and ±100 for the full control effect; nearly all actives have a fitted effect of over 60% in size
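AlphaScreen displacement of biotin-H3(5-23)K14Ac peptide (50 nM final) from BAZ2B (50 nM final) in PBS pH 7.4, 0.01% Tween-20; complex preformed 30 min RT, then compounds (top 110 uM) 30 min RT, beads 20 min dark.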
Sfp PPTase inh = blocks B. subtilis Sfp PPTase activity | Potency, µM, inactives show largest response in the series, negative = inhibition, actives largely listed as inhibitors | Biochemical Sfp PPTase activity, qHTS | hit rate 3.5% among 310,000 | AID 1490;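 also: the enzyme is Sfp with the accession as filed and its product quenches rhodamine fluorescence; 0% = enzyme reaction without inhibitor and -100% = no enzyme wells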
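After 15 min at room temperature with compound, 15 nM Sfp received 5 uM rhodamine-CoA plus 12.5 uM BHQ-2-ybbR (50 mM Hepes pH 7.6, 10 mM MgCl2). Rate came from the fluorescence difference over 30 min, ex 525/em 598 nm.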
HP1b binding inh = HP1-beta chromodomain-methylated histone interaction inhibition | P83916 | AlphaScreen HP1-beta / biotin-H3K9me3 peptide binding | Potency, µM (doses to about 114 µM), inactives show at the top dose activity change, negative = inhibition, hits mostly inhibitors | hit rate 0.56% among 390,000 | AID 540317; also: nearly all actives have a fitted effect of over 70% in size
Target sequence (P83916 whole entry, looked up): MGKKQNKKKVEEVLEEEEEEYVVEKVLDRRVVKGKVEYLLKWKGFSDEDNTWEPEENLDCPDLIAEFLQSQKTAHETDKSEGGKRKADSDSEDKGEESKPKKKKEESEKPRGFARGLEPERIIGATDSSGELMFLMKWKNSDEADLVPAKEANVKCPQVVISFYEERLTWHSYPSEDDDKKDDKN
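HP1-beta protein (50 nM final) preincubated 30 min at room temperature with biotinylated H3(1-18)K9me3 peptide (50 nM) in PBS pH 7.4, 0.01% Tween-20, then compound added for 30 min. AlphaScreen streptavidin donor/nickel chelate acceptor beads (10 ug/mL final), 30 min dark, luminescence read.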
JMJD2A Tudor = blocks the human JMJD2A Tudor domain; hit rate 4.4% among 390,000; AlphaScreen JMJD2A-Tudor / H3K4me3 peptide binding; Potency, µM (titrated, usually from 114 µM), without a hit: at the highest dose activity change, negative = inhibition, hits mostly inhibitors; also: % is scaled to controls: 0 for no effect and ±100 for the full control effect; nearly all actives have a fitted effect of over 50% in size
ALOX12 inh = ALOX12 (human) lipoxygenase inhibition. hit rate 1.1% among 580,000. Potency, µM (series often up to 108 µM), for the others: at the top dose activity change, negative = inhibition, actives largely listed as inhibitors. purified 12hLO, xylenol orange hydroperoxide absorbance. AID 1671190; also: % is scaled to controls: 0 for no effect and ±100 for the full control effect
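Purified human 12hLO at 150 nM in 25 mM Hepes, 0.01% Triton X-100, pH 7.0, preincubated 15 min at room temperature with compound. Reaction started with 40 uM arachidonic acid, 30 min at room temperature. Hydroperoxide measured by Fe-xylenol orange, 573/405 nm absorbance ratio.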
G9a block = inhibitors of human histone lysine methyltransferase G9a; Q96KQ7; G9a H3K9 monomethylation, AlphaScreen, 2 h; Potency, µM (doses to about 102 µM), inactives show at the top dose activity, negative = inhibition, hits mostly inhibitors; hit rate 8.8% among 350,000; AID 504332; also: % is scaled to controls: 0 for no effect and ±100 for the full control effect; nearly all actives have a fitted effect of over 75% in size
Target sequence (Q96KQ7 913-1193 limits assumed): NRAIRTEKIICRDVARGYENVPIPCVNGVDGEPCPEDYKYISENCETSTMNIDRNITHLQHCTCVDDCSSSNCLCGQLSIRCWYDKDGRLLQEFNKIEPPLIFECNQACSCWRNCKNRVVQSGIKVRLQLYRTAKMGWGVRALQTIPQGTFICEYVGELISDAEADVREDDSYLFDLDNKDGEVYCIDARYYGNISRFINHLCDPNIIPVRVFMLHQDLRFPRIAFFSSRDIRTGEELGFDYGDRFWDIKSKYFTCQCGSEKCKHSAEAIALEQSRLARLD
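G9a (20 nM) preincubated 15 min RT with compounds, then 500 nM biotinylated H3K9 peptide and 20 uM SAM added; 2 h RT reaction. Monomethyl-H3K9 product detected by AlphaScreen with anti-H3K9me1 antibody, streptavidin donor and anti-rabbit IgG acceptor beads.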
* = called active by the depositor; i = inactive; ? = inconclusive; nt = no result given; [ ] = dose if it differs, or a comment. Only some compounds are listed: those with a hit (about 8.7% of all), similar ones and a draw of the others. Calls follow the shape of the dose curve; as a rule, active = well fitted curve in the direction sought with a large enough effect; inconclusive = small, poorly fitted or top-dose-only effect, or another doubt; inactive = no such curve, though single readings can be large; an effect the other way counts as inactive or inconclusive. Potency is read from the fitted curve at half-maximal effect.

SMILES	BAZ2B block	Sfp PPTase inh	HP1b binding inh	JMJD2A Tudor	ALOX12 inh	G9a block
Fc1ccc(NC(=S)Nc2cccc3ccccc23)cc1F	-23%	-17%	5%	-6%	?	-48%
COc1ccc(Br)cc1/C=C/C(=O)NCC(=O)O	-3%	15%	40%	-18%	-10%	0%
Cc1ccc(S(=O)(=O)N(Cc2n[nH]c(=S)n2-c2ccccc2)c2ccccc2)cc1	?	-1%	24%	-28%	?	nt
C/C(Cl)=C/Cn1c(SCC(C)C)nc2c1c(=O)[nH]c(=O)n2C	8%	-15%	10%	9%	20%	50µM*
O=C(NC1CCN(C(=O)N2CC3CC(C2)[C@H]2CCCC(=O)N2C3)CC1)C1CCOCC1 (some centres undefined)	nt	nt	nt	nt	8%	nt
COCc1ccc(CNC(=O)CC(C)(C)C)cc1	nt	nt	nt	nt	-14%	nt
Cc1cccc(OCc2nnc(SCCC(=O)O)n2-c2ccccc2)c1	79µM*	50µM*	40%	-5%	0%	-47%[0.501 µM]
CN(C)C(=O)N1Cc2ccccc2OC2(CCN(C(=O)c3c[nH]c4ccccc34)CC2)C1	nt	nt	nt	nt	1%[6.33 µM]	nt
Cc1cc(NC(=O)N(Cc2ccc(C)o2)C2CC2)no1	nt	nt	nt	nt	38%	nt
CCCN1CCN(C(=O)C2(c3ccc(NC(=O)C(C)C)cc3)CCCCC2)CC1	nt	nt	nt	nt	36%	nt
CCOc1ccc(-c2cc3ccccc3[nH]2)cc1	nt	nt	nt	nt	13µM*	nt
CCOc1cc(C(=S)N2CCOCC2)ccc1OC(=O)c1cccc(C)c1	-36%	-3%	-6%	?	-10%	?
CCN1CCN(c2oc(-c3ccc(COc4ccccc4C)o3)nc2C#N)CC1	11%	nt	?	50µM*	8%	5%[59 µM]
Cc1cc(C)nc(/N=C2/NC(=O)CS2)n1	?	32µM*	-14%	22µM*	?	20µM*
O=C(CCc1ccsc1)Nc1cccc(N2CCCC2=O)c1	nt	nt	nt	nt	-4%	nt
O=C(/C=C/c1cccc(Br)c1)Nc1nn[nH]n1	3%	?	-3%	?	-57%	-2%
COc1ccc(CNc2ncc(-c3ccccc3)n2C)c2ccccc12	50µM*	-24%	?	18µM*	10µM*	nt
CCOC(=O)C(=O)Cc1cccnn1	nt	nt	?	3.5µM*	-16%	nt
COc1ccc(C)cc1NC(=O)CN1CCN(S(=O)(=O)c2ccc(C(C)C)cc2)CC1	12%	3%	20%	-9%	5%	-4%[12.7 µM]
COc1ccc(Cl)cc1C(=O)C1CCCN(Cc2cnc(N3CCOCC3)s2)C1 (centres undefined)	-31%	-12%	?	14µM*	0%	-25%
C=CCOC(=O)/C(=C/c1ccco1)NC(=O)/C=C/c1ccccc1	?	14%	17%	-16%	?	8%[0.501 µM]
O=C1[C@@H]2[C@H](Cc3ccc(O)cc3)N[C@]3(C(=O)Nc4ccccc43)[C@@H]2C(=O)N1c1ccc(F)cc1	2%	13%	nt	nt	0%	?
COCCN(C(=O)CSc1nc2ccc(C)cc2[nH]1)c1c(N)n(Cc2ccccc2)c(=O)[nH]c1=O	-8%	-9%	22%	-16%	-10%	?
COc1ccc(-c2cc(C(=O)OCC#N)c3ccccc3n2)cc1OC	nt	nt	nt	nt	-27%	nt
Cn1ncc2c(NCCc3cn4ccccc4n3)nc(C3CCCC3)nc21	nt	nt	nt	nt	16%	nt
SMILES	BAZ2B block	Sfp PPTase inh	HP1b binding inh	JMJD2A Tudor	ALOX12 inh	G9a block
CCN1C(=O)CCC2(C(=O)NCCN(C)C3CCCCC3)CCCC=C12 (centres undefined)	nt	nt	nt	nt	82%	nt
COc1ccc2[nH]c(C)c(C(=O)CN3CC(C)OC(C)C3)c2c1 (centres undefined)	-4%	1%	28%	-17%	13%	17%[59 µM]
Brc1ccccc1Oc1ccc2nnnn2n1	nt	nt	nt	nt	40%	nt
O=C(COc1cccc(Br)c1)NCCc1c[nH]c2ccccc12	nt	nt	nt	nt	-10%	nt
CCc1cccc(CC)c1NC(=O)CN1CCN(S(=O)(=O)c2ccccc2)CC1	-15%	5%	8%	-10%	0%	45µM*
Cc1ccc(CNC(=O)c2ccc3c(c2)NC(=O)C(CS(=O)(=O)Cc2cccc(F)c2)N3)cc1 (centres undefined)	-1%[57.1 µM]	nt	40%	89µM*	?	6.3µM*
CCC(NC(=O)CCc1c(C)c2cc3c(C)c(C)oc3cc2oc1=O)C(=O)N[C@@H](Cc1ccccc1)C(=O)O (some centres undefined)	50µM*	6%	3%	?	4%	?
O=C(/C=C1\C(=O)Nc2ccccc21)/C=C1\C(=O)Nc2ccccc21	45µM*	1.4µM*	-1%	?	8.9µM*	7.1µM*
Oc1c(CN2CCCCC2)cc(Br)c2cccnc12	28µM*	45µM*	26%	22µM*	5.6µM*	?
O=C(O)C(Cc1ccnc2ccccc12)=NO	nt	nt	25%	3.2µM*	?	nt
Cc1[nH]c2ccccc2c1C(C[N+](=O)[O-])c1ccco1 (centres undefined)	?	-7%	-8%	?	?	50µM*
Cn1c(-c2ccc(S(=O)(=O)N3CCCC3)cc2)csc1=Nc1ccc(Cl)c(Cl)c1	-29%	nt	?	50µM*	?	?
O=C(O)c1nccnc1C(=O)N1CCN(c2ccccc2)CC1	56µM*	-17%	24%	?	-6%	?
CCOc1cc2[nH]c(=S)n(Cc3ccc(C(=O)NCCCN4CCOCC4)cc3)c(=O)c2cc1OCC	-15%	12%	63%	-32%	16%	25µM*
COc1ccc(NC(=O)Cn2ccn3nc(-c4ccccc4)c(CO)c3c2=O)cc1	nt	nt	nt	nt	-8%	nt
COc1ccc(CN2CCN(CC3CC3)CC2CCO)c(C)c1C (centres undefined)	-14%	2%	32%	5%	-2%	5%
N#Cc1ccc(-n2nnc3ccccc3c2=O)c([N+](=O)[O-])c1	nt	nt	41%	9%	139%	nt
Cc1cc(NC(=S)Nc2ccccc2)ccc1Br	-30%	1%	6%	-11%	?	22%[0.501 µM]
CCN(CC)C(=O)CS(=O)(=O)CC(=O)Nc1cc(OCCOC)c(Cl)cc1Cl	4%	13%	8%	-3%	-26%	50µM*
Cc1cc(C(=O)N2CCN(S(=O)(=O)c3ccc(C#N)cc3)CC2)c(C)n1C(C)C	nt	nt	nt	nt	1%	nt
CC(=O)N1CCc2cc(S(=O)(=O)NCCCC(=O)N3CCC(CCOc4ccccc4)C3)ccc21 (centres undefined)	nt	nt	nt	nt	2%	nt
N#Cc1cccc(NC(=O)c2nn(-c3ccccc3)c(=O)c3ccccc23)c1	nt	nt	nt	nt	1%	nt
CC(C)CC(=O)NC(=S)Nc1ccc(N2CCOCC2)c(Cl)c1	-33%	5%	22%	-6%	?	11µM*
Clc1ccc(CN2CCCC2)cc1	nt	nt	nt	nt	-50%	nt

Bioassay records as filed in PubChem.
